Data from PubChem BioAssay AID652172 (National Center for Advancing Translational Sciences (NCATS), 2013).
The other results are listed elsewhere or left out. Inconclusive results are not listed. Activity calls are given as the source filed them. Calls come from the whole dose curve; as a rule, active = well fitted inhibition curve with a large enough effect; inconclusive = small, poorly fitted or top-dose-only effect; inactive = flat fitted curve, though single readings scatter.

Biological target: Ubiquitin carboxyl-terminal hydrolase 2 (Homo sapiens) (UniProt O75604)
Sequence (O75604 whole entry, looked up): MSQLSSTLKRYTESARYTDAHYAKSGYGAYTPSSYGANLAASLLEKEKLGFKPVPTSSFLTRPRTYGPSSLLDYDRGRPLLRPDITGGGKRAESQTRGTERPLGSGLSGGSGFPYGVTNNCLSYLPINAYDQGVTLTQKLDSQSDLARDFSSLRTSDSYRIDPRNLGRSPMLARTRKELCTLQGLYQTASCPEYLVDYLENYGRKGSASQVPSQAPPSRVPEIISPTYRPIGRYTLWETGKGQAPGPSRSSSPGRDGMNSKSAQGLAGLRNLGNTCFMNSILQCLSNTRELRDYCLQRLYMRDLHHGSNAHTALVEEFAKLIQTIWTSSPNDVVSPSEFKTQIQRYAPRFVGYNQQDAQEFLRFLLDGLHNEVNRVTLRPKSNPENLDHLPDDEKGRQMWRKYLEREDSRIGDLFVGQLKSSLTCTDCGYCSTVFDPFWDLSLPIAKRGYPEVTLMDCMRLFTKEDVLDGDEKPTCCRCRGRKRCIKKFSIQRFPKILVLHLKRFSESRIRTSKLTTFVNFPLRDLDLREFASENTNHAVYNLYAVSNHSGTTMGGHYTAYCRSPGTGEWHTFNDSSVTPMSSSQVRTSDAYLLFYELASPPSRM
Experiment: Confirmation Assay for Inhibitors of Ubiquitin-specific Protease USP2a Using CHOP2 as the Reporter: K633
Settings: USP2 cleavage of DiUb K63-3IQF, fluorescence kinetic
Description: Homeostasis of cellular proteins is maintained through a combination of synthesis and degradation. The pathway that accounts for the majority of protein degradation is the ubiquitin-proteasomal pathway. Ubiquitin (Ub) is highly conserved in all cells and the generation of a multi-Ub chain typically targets proteins for degradation by the proteasome. However, ubiquitination is highly reversible and dynamic. Deubiquitination, the reverse process, is catalyzed through the action of enzymes referred to as isopeptidases or deubiquitinating enzymes (DUBs). This group of enzymes is collectively responsible for maintaining adequate pools of free ubiquitin and regulating the ubiquitination status of cellular proteins. The class of DUBs referred to as the ubiquitin-specific proteases (USP) family functions endoproteolytically to cleave Ub chains from a wide range of protein substrates. […] Confirmed qHTS active compounds were tested in an orthogonal USP2 assays utilizing a di-ubiquitin substrate labeled with a quencher on one ubiquitin and a fluorescent compound on the other, i.e. the substrate has internally quenched fluorescence or IQF (Lifesensors). In the presence of active USP2, the diubiquitin (DiUb) is cleaved and the fluorescence at 598 nm increases. […] Upon inhibition of USP2, the fluorescence signal from cleaved substrate increases less over time than in the absence of an inhibitor. […]

Row | Compound | Potency
1 | Cc1ccc(-c2cc(C(=O)Nc3ncco3)c3ccccc3n2)cc1C | 3.43 µM (active)
